Reference: PubChem BioAssay AID488984 (The Scripps Research Institute Molecular Screening Center, 2010)
Active and inactive are the calls of the source. No stated cut-off is given here; in the data, active means inhibition above about 55%; inactive means the rest.

System: SARS coronavirus 3C-like protease (3CLpro, nsp5)
Assay: blockers of SARS 3CLpro activity – biochemical, fluorescence, set 2, late-stage follow-up (AID 488984)
Settings: recombinant 3CLpro, fluorogenic peptide cleavage; at 100 µM; hits give high values

| SMILES | inhibition |
| --- | --- |
| CC(C)c1ccc(N(C(=O)Cc2cccnc2)C(C(=O)NC(C)(C)C)c2ccsc2)cc1 (centres undefined) | 7.95% (inactive) |
| CC(C)(C)NC(=O)C(c1cccnc1)N(C(=O)c1ccco1)c1ccc(OC(F)F)cc1 (centres undefined) | 45.5% (inactive) |
| Cc1nccn1CC(=O)N(c1ccc(NS(C)(=O)=O)cc1)C(C(=O)NC(C)(C)C)c1ccsc1 (centres undefined) | 0.44% (inactive) |
| CC(C)(C)NC(=O)C(c1cccnc1)N(C(=O)c1cccc2c1CCCC2)c1ccc(OCF)cc1 (centres undefined) | 16% (inactive) |
| CC(=O)Nc1ccc(N(C(=O)Cn2nnc3ccccc32)C(C(=O)NC(C)(C)C)c2ccsc2)cc1 (centres undefined) | 94.8% (active) |
| CC(C)(C)NC(=O)C(c1ccsc1)N(C(=O)Cn1nnc2ccccc21)c1ccc(N)cc1 (centres undefined) | 74.8% (active) |
| CC(C)(C)NC(=O)C(c1ccsc1)N(C(=O)c1cccc2c1CCCC2)c1ccc(OCF)cc1 (centres undefined) | 12.6% (inactive) |
| CC(C)(C)NC(=O)C(c1cccnc1)N(C(=O)c1cccc2c1CCCC2)C1CC1 (centres undefined) | 8.14% (inactive) |
| CC(C)(C)NC(=O)C(c1cccnc1)N(C(=O)c1n[nH]c2ccccc12)c1ccc(F)cc1 (centres undefined) | 9.24% (inactive) |
| CC(C)c1ccc(N(C(=O)Cc2c[nH]c3ccccc23)C(C(=O)NC(C)(C)C)c2ccsc2)cc1 (centres undefined) | 7.61% (inactive) |
| CCC(=O)Nc1ccc(N(C(=O)Cn2nnc3ccccc32)C(C(=O)NC(C)(C)C)c2ccsc2)cc1 (centres undefined) | 94.2% (active) |
| CC(C)(C)NC(=O)C(c1ccsc1)N(C(=O)c1ccco1)c1ccc(F)cc1 (centres undefined) | 11.2% (inactive) |
| CC(=O)Nc1ccc(N(C(=O)Cn2ccnc2C)C(C(=O)NC(C)(C)C)c2ccsc2)cc1 (centres undefined) | 2.36% (inactive) |
| CC(C)(C)NC(=O)C(c1ccsc1)N(C(=O)Cc1c[nH]c2ccccc12)c1ccc(OCF)cc1 (centres undefined) | 35.6% (inactive) |
| CC(C)(C)NC(=O)C(c1ccsc1)N(C(=O)Cc1cccnc1)c1ccc(C(C)(C)C)cc1 (centres undefined) | 37.4% (inactive) |
| CC(C)(C)NC(=O)C(c1ccsc1)N(C(=O)c1ccc(C#N)cc1)C1CC1 (centres undefined) | 11.2% (inactive) |
| CC(C)c1ccc(N(C(=O)c2ccc(C(F)(F)F)nc2)C(C(=O)NC(C)(C)C)c2ccsc2)cc1 (centres undefined) | 8.21% (inactive) |

| SMILES | inhibition |
| --- | --- |
| CC(C)(C)NC(=O)C(c1cccnc1)N(C(=O)c1ccc(C#N)cc1)c1ccc(OCF)cc1 (centres undefined) | -7.47% (inactive) |
| CC(C)(C)NC(=O)C(c1ccsc1)N(C(=O)Cc1cccnc1)c1ccc(F)cc1 (centres undefined) | 19% (inactive) |
| CC(C)(C)NC(=O)C(c1ccsc1)N(C(=O)c1ccc(C(F)(F)F)nc1)C1CC1 (centres undefined) | 11.3% (inactive) |
| CC(C)(C)NC(=O)C(c1cccnc1)N(C(=O)Cc1cccc2ccccc12)c1ccc(F)cc1 (centres undefined) | -7.86% (inactive) |
| CC(C)(C)NC(=O)C(c1ccsc1)N(C(=O)c1cccc2c1CCCC2)C1CC1 (centres undefined) | 34.6% (inactive) |
| CC(C)c1ccc(N(C(=O)c2cccc3c2CCCC3)C(C(=O)NC(C)(C)C)c2ccsc2)cc1 (centres undefined) | 7.39% (inactive) |
| CC(C)(C)NC(=O)C(c1ccsc1)N(C(=O)Cn1cnc2ccccc21)c1ccc(N)cc1 (centres undefined) | 12.6% (inactive) |
| CC(C)c1ccc(N(C(=O)Cc2cccc3ccccc23)C(C(=O)NC(C)(C)C)c2cccnc2)cc1 (centres undefined) | -1.29% (inactive) |
| CC(C)(C)NC(=O)C(c1ccsc1)N(C(=O)Cc1cccnc1)c1ccc(OCF)cc1 (centres undefined) | 56.1% (active) |
| CC(C)c1ccc(N(C(=O)c2n[nH]c3ccccc23)C(C(=O)NC(C)(C)C)c2cccnc2)cc1 (centres undefined) | 13.2% (inactive) |
| CC(C)C(=O)Nc1ccc(N(C(=O)Cn2cnc3ccccc32)C(C(=O)NC(C)(C)C)c2ccsc2)cc1 (centres undefined) | 59.8% (active) |
| CC(C)(C)NC(=O)C(c1cccnc1)N(C(=O)Cc1c[nH]c2ccccc12)c1ccc(OCF)cc1 (centres undefined) | 11.5% (inactive) |
| CC(C)(C)NC(=O)C(c1ccsc1)N(C(=O)c1ccc(C(F)(F)F)nc1)c1ccc(F)cc1 (centres undefined) | 9.21% (inactive) |
| CC(C)(C)NC(=O)C(c1ccsc1)N(C(=O)c1ccco1)C1CC1 (centres undefined) | 7.74% (inactive) |
| CC(C)c1ccc(N(C(=O)c2n[nH]c3ccccc23)C(C(=O)NC(C)(C)C)c2ccsc2)cc1 (centres undefined) | 7.3% (inactive) |
| CC(C)(C)NC(=O)C(c1ccsc1)N(C(=O)c1cccc2c1CCCC2)c1ccc(F)cc1 (centres undefined) | 14.4% (inactive) |
| CC(C)(C)NC(=O)C(c1ccsc1)N(C(=O)c1ccc(C(F)(F)F)nc1)c1ccc(OCF)cc1 (centres undefined) | 21.3% (inactive) |
